Laboratory results published in PubChem BioAssay (NCI).
This is part of a sample that, as a whole, favours compounds with a hit. Of some 83,000 tested, about 20% had one in any assay.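 In brief: 96-well plates, 48 h treatment, single concentration, percent growth endpoint.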 Unmarked numbers belong to inactive results. Active and inactive are the calls of the source. How the source made its calls: active means growth percent below 10; inactive means the rest.

Tested on: HL-60(TB) leukemia
Experiment: NCI-60 one-dose screen, 48 h (100 = growth as untreated, 0 = no growth, -100 = all killed)
Settings: 10 µM unless noted

Point of comparison: `CC(=O)OCC1O[C@@H](OC(C)=O)[C@@H](NC(=O)NS(=O)(=O)c2ccccc2)C(OC(C)=O)[C@@H]1OC(C)=O` (stereo not given in full), growth 95.7%. Against it:
- COc1cc(Cn2ncc3ccc(NC(=O)c4cc5ccccc5oc4=N)cc32)cc(OC)c1OC — lower, 64.8%
- CC1(C)OC(=O)C(c2ccsc2)C(=O)O1 — higher, 112%
- CCN(CC)CCNC(Cc1ccccc1)c1ccc(OCc2ccccc2)cc1 (stereo not given) — lower, 46.8%
- CC(C)CCC[C@@H](C)[C@H]1CC[C@H]2[C@@H](Nc3ccc(O)cc3)CCC[C@]12C — lower, 39.2%
- O=C1CN(Cc2ccc(C(=O)NO)cc2)C(=O)[C@@H](Cc2ccccc2)N1 — higher, 130%
- CCC(c1ccccc1)C(CC)c1ccc(O)c(O)c1 (stereo not given) — lower, 68%
- O=C1C(Cl)=C(Nc2cccc3ccccc23)C(=O)c2ccccc21 — lower, 71.1%
- CS(=O)c1cccc(-c2ccc3nc(N)n(-c4ccc(C(F)(F)F)cc4)c(=O)c3c2)c1 (stereo not given) — higher, 100%
- Nc1ccc(C(=O)/C=C/c2ccccc2)cc1 — lower, 27.4%
- CCCCOc1nc2ccc(Cl)cc2cc1/C=C/C(=O)/C=C/c1ccc(Cl)cc1 — lower, 61.2%
- O=C(/C=C/c1ccco1)c1cccc(Nc2nc(Nc3ccccc3)nc(Nc3ccccc3)n2)c1 — lower, 91.1%
- COc1ccc(Nc2nc(NCc3ccccc3)c3ccccc3n2)cc1 — lower, 89.5%
- COc1ccc(-c2nc3ncccn3c2-c2nc3ccc(Br)cc3[nH]2)cc1 — lower, 81.3%
- COc1ccc(NC(=O)C2CC3C=CC2C3)c([N+](=O)[O-])c1 (stereo not given) — lower, 86.2%
- OC(c1cc(C(F)(F)F)nc2c(C(F)(F)F)cccc12)C1CCCCN1 (stereo not given) — lower, 50.3%
- OCc1ccccc1F — higher, 135%
- Clc1cccc(Cl)c1CSc1nc2ccccc2n2cccc12 — lower, 94.3%

`COC1=CC(c2ccc[nH]2)=N/C1=C\c1[nH]c(C)c(CC(=O)NCc2ccccc2)c1C` was tested, and the growth was -0.337% (active).
In the case of `CNc1ncc2cc(-c3cc(NC(=O)NCCC(C)(C)C)c(F)cc3C)c(C)nc2n1`, the growth was 6.32% (active).
In the case of `COc1ccc(-c2c(NC(=O)Nc3ccc(Cl)c(C(F)(F)F)c3)cnn2-c2ccc(S(N)(=O)=O)cc2)cc1`, the growth was -15% (active).
With `c1ccc2nc(N/N=C3\CCCCC3C3CCCCC3)ccc2c1` (stereo not given) the growth was -19.7% (active).
For `O=C(Oc1ccccc1)C(Br)C(Br)c1ccccc1` (stereo not given), the growth was 2.65% (active).
For `C=C1C(=O)O[C@H]2[C@H]1CC/C(COC(=O)NCc1cc(OC)cc(OC)c1)=C\CC[C@@]1(C)O[C@@H]21`, the growth was -20.1% (active).
With `COc1cc(C(=O)/C=C/c2c(C(F)(F)F)nc3ccccn23)cc(OC)c1OC` the growth was -9.98% (active).
